Source: PubChem BioAssay
DRD3 agonist – qHTS of D3 Dopamine Receptor Agonist: qHTS; D(3) dopamine receptor (Homo sapiens), P35462; AID 652048, 2013; max activation, %; actives 0.58% (n = 410,000); D3R DiscoveRx beta-arrestin cells, luminescence, 90 min; in the data active = max activation above about 30%
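Cells at 1500/well, incubated overnight, then treated with pinned compounds (dopamine as control) for 90 min at 37 degrees C. DiscoveRx reagent added for 30 - 60 minutes at room temperature; luminescence read.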
D3 antag – qHTS of D3 Dopamine Receptor Antagonist: qHTS. max response, negative = inhibition, %. AID 652054, 2013. D3R cells, DiscoveRx beta-arrestin luminescence, antagonist mode; active compounds read low. actives 2.5% (n = 360,000); in the data active = max response below about -50%; inconclusive = no clear call, values can overlap the other calls
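Cells plated overnight at 1500 cells/well, then exposed to library compounds with dopamine controls for 90 minutes at 37 degrees C. DiscoveRx reagent added for 30–60 minutes at room temperature; luminescence read, quantitative HTS format.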
GLP1R ag – qHTS of GLP-1 Receptor Agonists | HEK293 GLP-1R CRE-luciferase, luminescence, 4-6 h; cells express a hypersensitive GLP-1R form | Potency, µM (top dose mostly 45.6 µM), actives largely listed as activators | actives 0.007% (n = 380,000) | AID 624172, 2012
GLP1R inv ag – qHTS of GLP-1 Receptor Inverse Agonists (Inhibition Mode); Glucagon-like peptide 1 receptor (Homo sapiens), P43220; HEK293 GLP-1R CRE-luciferase, luminescence, 24 h; GLP-1R form is constitutively active; Potency, µM (series often up to 38.3 µM), hits mostly inhibitors; actives 1.6% (n = 410,000); AID 624417, 2012; also: nearly all actives have a fitted effect of over 55% in size
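GLP-1R inverse agonism mode: basal reporter luminescence in engineered HEK293 cells measured after one day of compound exposure at 37 deg C, with a 12 min room-temperature detection step.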
A number is an active result; - = inactive; ? = inconclusive; . = not tested or not shown. Sampled rows, rich in hits. Any-hit rate of the full collection: about 4.3%. Unless noted, calls follow the shape of the dose curve; as a rule, active = well fitted curve in the direction sought with a large enough effect; inconclusive = small, poorly fitted or top-dose-only effect, or another doubt; inactive = no such curve, though single readings can be large; an effect the other way counts as inactive or inconclusive.

SMILES | DRD3 agonist | D3 antag | GLP1R ag | GLP1R inv ag
CC(C)c1ccc(N2C(=O)CS(=O)(=O)C23C(=O)N(Cc2cccc(F)c2)c2ccccc23)cc1 (centres undefined) | - | . | - | -
COc1ccc(-n2c(=O)c3c4c(sc3n(CC(=O)N3CCCCC3C)c2=O)CCC4)c(OC)c1 (centres undefined) | - | . | . | -
CCC(C(=O)Nc1ccccc1F)n1nc(C)c2c(C)n(-c3ccccc3)nc2c1=O (centres undefined) | - | - | - | ?
Cc1c(C(=O)Nc2ccc(C(=O)O)cc2)nnn1-c1ccccc1 | - | . | . | 1.8µM
O=C(NCc1ccccc1)C1Cc2c(-c3cccc(F)c3)ccnc2O1 (centres undefined) | - | -50.2 | - | ?
O=C(CN1CCCCC1)Nc1ccc(S(=O)(=O)N2CCCCCC2)cc1 | - | - | - | -
CC1CCc2c(sc(NC(=O)c3ccc(Cn4cc([N+](=O)[O-])cn4)o3)c2C#N)C1 (centres undefined) | - | -69 | - | -
CC(C)(C)NC(=O)C1CCN(c2nc3ccccc3nc2C(F)(F)F)CC1 | - | . | . | -
